This is an account of results in PubChem BioAssay (Tox21).

“And” between values parts separate entries of the source, which are not always exact repeats. Identical values can stand only once. Records with an inconclusive call do not appear. Some compounds were tested as several samples or in several runs, with calls that do not always agree. The source made the active and inactive calls. Unless noted, calls follow the shape of the dose curve; as a rule, active = well fitted curve in the direction sought with a large enough effect in the repeat runs; inconclusive = weak or mixed curves; inactive = no such curve, though single readings can be large; an effect the other way counts as inactive or inconclusive.

Assay [1] has as its target Thyrotropin-releasing hormone receptor (Homo sapiens) (UniProt P34981). Kind of assay: qHTS assay to identify small molecule agonists of the thyrotropin-releasing hormone receptor (TRHR) signaling pathway (AID 1346891; calls by dose curve;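 also: HEK293 cells expressing TRHR with calcium dye readout; series mostly up to about 58 µM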). In outline:
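Compounds were tested as agonists at 15 concentrations, in triplicate, on TRHR-Hek293 cells; calcium-sensitive dye fluorescence was recorded for 3 min following addition.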
In general terms: qHTS replaces the single test concentration by a dilution series.

Assay [2] can be described thus: Human pregnane X receptor (PXR) small molecule agonists, qHTS cell viability counter screen (AID 1346977). Also: nearly all actives have a fitted effect of over 50% in size. Also: potency is read from the fitted curve at half-maximal effect. In outline: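 Viability counter screen: CellTiter-Fluor signal in PXR-Luc HepG2 cells, 24hr compound exposure, 37C, 5% CO2.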
A short description of assay [3]: Caspase-3/7 induction in HepG2 cells by small molecules, qHTS assay (AID 1346978). Also: nearly all actives have a fitted effect of over 15% in size. The method in brief: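 Wild-type HepG2 cells (2,000/well) were settled 5 h at 37 C, 5% CO2, then exposed to compounds in DMSO for 17 h. Caspase-3/7 activity was read by luminescence 30 min after adding Caspase-Glo 3/7 reagent at room temperature.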
A short description of assay [4]: Caspase-3/7 induction in CHO-K1 cells by small molecules, qHTS cell viability counter screen (AID 1346979). Also: nearly all actives have a fitted effect of over 35% in size. Also: potency is read from the fitted curve at half-maximal effect. In outline:
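Viability readout by fluorescence (CellTiter-Fluor) on wild-type CHO-K1 cells exposed for 16hr at 37C and 5% CO2 to compounds delivered in DMSO; reagent incubated 1hr before reading.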

Assay [5] can be described thus: Caspase-3/7 induction in CHO-K1 cells by small molecules, qHTS assay (AID 1346980). Also: nearly all actives have a fitted effect of over 15% in size. In outline:
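Wild-type cells were seeded at 1,500 per well and settled 5 hr at 37 C, 5% CO2, then exposed to DMSO-dissolved compounds for 17 hr. Caspase-Glo 3/7 reagent was added, and luminescence was read after 30min at room temperature.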

The nature of assay [6]: Caspase-3/7 induction in HepG2 cells by small molecules, qHTS cell viability counter screen (AID 1346981). Also: nearly all actives have a fitted effect of over 30% in size. Also: potency is read from the fitted curve at half-maximal effect. As to activity change, negative = cytotoxicity: series mostly up to about 92 µM. The method in brief: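 Steps: seed 2,000 HepG2 cells per well; incubate 5 hr at 37 C; pin-add compounds in DMSO; incubate 16 hr; add CellTiter-Fluor; after 1 hr at 37 C and 5% CO2, read fluorescence.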
Assay [7] concerns the target Nuclear receptor subfamily 1 group I member 2 (Homo sapiens) (UniProt O75469). The experiment in a line: Human pregnane X receptor (PXR) small molecule agonists, qHTS assay (AID 1346982). Also: nearly all actives have a fitted effect of over 35% in size. Also: potency is read from the fitted curve at half-maximal effect. The method in brief:
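Agonist mode qHTS: PXR-Luc HepG2 cells plated 5 hr before DMSO-dissolved compounds were pinned in, cultured 24 hr at 37 C, 5% CO2; ONE-Glo luminescence readout.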
% is scaled to controls: 0 for no effect and ±100 for the full control effect.

Sequence of Thyrotropin-releasing hormone receptor (Homo sapiens) (P34981 whole entry, looked up): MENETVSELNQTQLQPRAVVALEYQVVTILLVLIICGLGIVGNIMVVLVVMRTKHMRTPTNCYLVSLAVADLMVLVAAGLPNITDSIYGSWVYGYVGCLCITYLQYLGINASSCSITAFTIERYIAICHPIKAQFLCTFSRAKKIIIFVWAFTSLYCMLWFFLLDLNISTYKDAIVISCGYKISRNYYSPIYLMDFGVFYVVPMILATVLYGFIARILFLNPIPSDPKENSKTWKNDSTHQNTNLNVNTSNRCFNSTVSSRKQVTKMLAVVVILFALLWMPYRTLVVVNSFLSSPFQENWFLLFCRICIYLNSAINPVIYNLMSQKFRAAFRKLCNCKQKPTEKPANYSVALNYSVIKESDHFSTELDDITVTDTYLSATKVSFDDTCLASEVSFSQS
Sequence of Nuclear receptor subfamily 1 group I member 2 (Homo sapiens) (O75469 whole entry, looked up): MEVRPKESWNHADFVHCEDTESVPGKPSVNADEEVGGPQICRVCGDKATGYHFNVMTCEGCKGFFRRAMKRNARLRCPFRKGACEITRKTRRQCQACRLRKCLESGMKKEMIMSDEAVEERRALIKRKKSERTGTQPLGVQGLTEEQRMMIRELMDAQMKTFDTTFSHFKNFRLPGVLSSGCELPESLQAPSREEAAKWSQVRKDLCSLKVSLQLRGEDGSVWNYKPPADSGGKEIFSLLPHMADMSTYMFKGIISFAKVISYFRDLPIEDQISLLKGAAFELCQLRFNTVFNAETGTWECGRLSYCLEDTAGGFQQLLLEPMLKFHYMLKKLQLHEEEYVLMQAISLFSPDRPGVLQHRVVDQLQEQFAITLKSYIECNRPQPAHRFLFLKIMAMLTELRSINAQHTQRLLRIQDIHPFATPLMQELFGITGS

As for `COC(=O)c1ccc(C)cc1C1=NC(C)(C(C)C)C(=O)N1` (stereo unspecified), the compound was called inactive in assay [1] and in assay [5]. In addition, the Potency result in assay [2], in assay [3], in assay [4] and in assay [6] was “inactive” in each case.
On to `COC(=O)C1=C(C)NC(C)=C(C(=O)OC)C1c1ccccc1[N+](=O)[O-]`, for which the compound was classed as inactive in assay [1] and in assay [5]. The Potency in assay [2] was 48.6 µM (active) and inactive; in assay [4] it was 48.6 µM (active) and 26.6 µM (active); in assay [6] it was 30.7 µM (active) and inactive. Moreover, the Potency result in assay [3] was “inactive”.
Turning to `COC(=O)CC(C)=O`, the call in assay [1] and in assay [5] was inactive. In addition, the Potency entry in assay [2], in assay [3], in assay [4], in assay [6] and in assay [7] was “inactive” each time.
For `CCc1nccnc1CC`, the activation is 0.11% [at 11.8 µM] (inactive) in assay [1] and -0.742% [at 19 µM] (inactive) in assay [7]. Moreover, the activity change, negative = cytotoxicity was -1.38% [at 19 µM] (inactive) in assay [2] and -4.23% [at 19 µM] (inactive) in assay [6]. Further, the caspase activation in assay [3] is 0.2% [at 19 µM] (inactive). In addition, the Potency result in assay [4] was “inactive”. The caspase-3/7 activation in assay [5] is -0.427% [at 19 µM] (inactive).
In the case of `Cc1c(O)cccc1O`, the outcome in assay [1] and in assay [5] was inactive. The Potency entry in assay [2], in assay [3], in assay [4], in assay [6] and in assay [7] was “inactive” in each case.
In the case of `c1cnc(N2CCN(Cc3ccc4c(c3)OCO4)CC2)nc1`, the outcome in assay [1] and in assay [5] was inactive. Also, the Potency result in assay [2], in assay [3], in assay [4], in assay [6] and in assay [7] was “inactive” in each case.
As for `OC[C@]1(O)OC[C@@H](O)[C@H](O)[C@@H]1O`, the compound was called inactive in assay [1] and in assay [5]. The Potency result in assay [2], in assay [3], in assay [4], in assay [6] and in assay [7] was “inactive” in each case.
`O=C1CCCC(=O)C1`: the compound was classed as inactive in assay [1] and in assay [5]. Besides, the Potency result in assay [2], in assay [3], in assay [4], in assay [6] and in assay [7] was “inactive” in each case.
Turning to `C=C(C)C(=O)OCCCCCCCC(C)C`, the compound was classed as inactive in assay [1] and in assay [5]. Further, the Potency is 976 nM (active) in assay [2], 1.09 µM (active) in assay [4], 1.38 µM (active) in assay [6] and 870 nM (active) in assay [7]. Also, the Potency result in assay [3] was “inactive”.
For `CC(C(=O)O)c1ccc(CC2CCCC2=O)cc1` (stereo unspecified), the result in assay [1] and in assay [5] was inactive. The Potency result in assay [2], in assay [3], in assay [4], in assay [6] and in assay [7] was “inactive” each time.
In the case of `CC(=O)Nc1ccc(S(N)(=O)=O)cc1`, the compound was classed as inactive in assay [1] and in assay [5]. The Potency entry in assay [2], in assay [3], in assay [4], in assay [6] and in assay [7] was “inactive” in each case.
With `OC1CCCCC1c1ccccc1` (stereo unspecified), the call in assay [1] and in assay [5] was inactive. Moreover, the Potency entry in assay [2], in assay [3], in assay [4], in assay [6] and in assay [7] was “inactive” throughout.
For `O=C[C@H](O)[C@@H](O)[C@H](O)[C@H](O)CO`, the result in assay [1] and in assay [5] was inactive. In addition, the Potency result in assay [2], in assay [3], in assay [4], in assay [6] and in assay [7] was “inactive” each time.
Regarding `N[C@H]1CN(c2c(F)cc3c(=O)c(C(=O)O)cn(C4C[C@H]4F)c3c2Cl)CC12CC2` (stereo partly specified), the outcome in assay [1] and in assay [5] was inactive. Besides, the Potency entry in assay [2], in assay [3], in assay [4], in assay [6] and in assay [7] was “inactive” in each case.
Turning to `COCCCOCCCOC`, the result in assay [1] and in assay [5] was inactive. Further, the Potency result in assay [2], in assay [3], in assay [4], in assay [6] and in assay [7] was “inactive” in each case.
As for `CCCCCCCCS(=O)(=O)Cl`, the call in assay [1] and in assay [5] was inactive. The Potency entry in assay [2], in assay [3], in assay [4], in assay [6] and in assay [7] was “inactive” each time.
`CO[C@]12C[C@@H](COC(=O)c3cncc(Br)c3)CN(C)[C@@H]1Cc1cn(C)c3cccc2c13`: the result in assay [1] and in assay [5] was inactive. The Potency entry in assay [2], in assay [3], in assay [4], in assay [6] and in assay [7] was “inactive” throughout.
Take `Cc1ccc(Cl)cc1Cl`: the result in assay [1] and in assay [5] was inactive. Also, the Potency result in assay [2], in assay [3], in assay [4], in assay [6] and in assay [7] was “inactive” throughout.
For the compound `CC(C)NC(=O)NC(C)C`, the compound was classed as inactive in assay [1] and in assay [5]. Also, the Potency entry in assay [2], in assay [3], in assay [4], in assay [6] and in assay [7] was “inactive” each time.
Turning to `NCCCNCCSP(=O)(O)O`, the values for the activation in assay [1] and in assay [7] were -0.402% [at 5.23 µM] (inactive) and -4.2% [at 8.39 µM] (inactive), respectively. Moreover, the results for the activity change, negative = cytotoxicity in assay [2], in assay [4] and in assay [6] were 7.22% [at 8.39 µM] (inactive), 5.53% [at 8.39 µM] (inactive) and 1.15% [at 8.39 µM] (inactive), respectively. Further, the caspase activation in assay [3] was -1.36% [at 8.39 µM] (inactive). Also, the caspase-3/7 activation in assay [5] is 0.0901% [at 8.39 µM] (inactive).
Regarding `OCCCC1CCCCC1`, the outcome in assay [1] and in assay [5] was inactive. Also, the Potency result in assay [2], in assay [3], in assay [4], in assay [6] and in assay [7] was “inactive” throughout.
As for `CCC(C)C1CCCCC1=O` (stereo unspecified), the compound was called inactive in assay [1] and in assay [5]. Besides, the Potency result in assay [2], in assay [3], in assay [4], in assay [6] and in assay [7] was “inactive” in each case.
As for `NC(=O)COCCN1CCN(C(c2ccccc2)c2ccc(Cl)cc2)CC1` (stereo unspecified), the compound was called inactive in assay [1] and in assay [5]. Moreover, the Potency entry in assay [2], in assay [3], in assay [4], in assay [6] and in assay [7] was “inactive” in each case.
In the case of `N=c1nc(N2CCCCC2)cc(N)n1O`, the result in assay [1] and in assay [5] was inactive. The Potency entry in assay [2], in assay [3], in assay [4], in assay [6] and in assay [7] was “inactive” in each case.
Take `Nc1c[n+](N2CCOCC2)no1`: the result in assay [1] and in assay [5] was inactive. Besides, the Potency entry in assay [2], in assay [3], in assay [4], in assay [6] and in assay [7] was “inactive” in each case.
Consider `O=C(O)c1ccccc1OP(=O)(O)O`, for which the result in assay [1] and in assay [5] was inactive. Besides, the Potency entry in assay [2], in assay [3], in assay [4], in assay [6] and in assay [7] was “inactive” in each case.
As to `CS(=O)(=O)O`, the outcome in assay [1] and in assay [5] was inactive. For the same compound, the Potency entry in assay [2], in assay [3], in assay [4], in assay [6] and in assay [7] was “inactive” each time.
`CN1C(=O)N(C)C(O)C1O` (stereo unspecified): the outcome in assay [1] and in assay [5] was inactive. In addition, the Potency entry in assay [2], in assay [3], in assay [4], in assay [6] and in assay [7] was “inactive” each time.
Take `CCCCCCCCCCCCCC=O`: the activation is 0.0389% [at 5.23 µM] (inactive) in assay [1] and -0.115% [at 8.39 µM] (inactive) in assay [7]. The activity change, negative = cytotoxicity was -1.66% [at 8.39 µM] (inactive) in assay [2], 0.0836% [at 8.39 µM] (inactive) in assay [4] and -0.047% [at 8.39 µM] (inactive) in assay [6]. Also, in assay [3], the caspase activation is -1.41% [at 8.39 µM] (inactive). Further, the caspase-3/7 activation in assay [5] was 1.18% [at 8.39 µM] (inactive).
